Among the data in the supplement of paper PMC10849652 are log2 fold change values, retold here.

Targets with a hit are over-represented here; the source holds about 8,800 in all. About 0.5% of all pairs of compound and target were hits. Unmarked numbers belong to inactive results.

UniProt Q9H7B4, sequence (Q9H7B4 whole entry, looked up): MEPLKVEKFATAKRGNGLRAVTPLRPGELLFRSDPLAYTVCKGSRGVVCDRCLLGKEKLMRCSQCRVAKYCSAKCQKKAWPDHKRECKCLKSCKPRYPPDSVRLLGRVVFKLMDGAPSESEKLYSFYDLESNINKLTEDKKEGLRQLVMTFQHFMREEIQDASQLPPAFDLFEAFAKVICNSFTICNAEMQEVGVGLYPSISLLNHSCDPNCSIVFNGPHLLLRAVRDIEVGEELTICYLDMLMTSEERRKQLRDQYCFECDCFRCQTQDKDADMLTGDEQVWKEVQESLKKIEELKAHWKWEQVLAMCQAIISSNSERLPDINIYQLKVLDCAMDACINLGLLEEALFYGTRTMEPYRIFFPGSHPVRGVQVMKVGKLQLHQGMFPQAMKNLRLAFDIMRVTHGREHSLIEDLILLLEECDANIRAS
UniProt P53985, sequence (P53985 whole entry, looked up): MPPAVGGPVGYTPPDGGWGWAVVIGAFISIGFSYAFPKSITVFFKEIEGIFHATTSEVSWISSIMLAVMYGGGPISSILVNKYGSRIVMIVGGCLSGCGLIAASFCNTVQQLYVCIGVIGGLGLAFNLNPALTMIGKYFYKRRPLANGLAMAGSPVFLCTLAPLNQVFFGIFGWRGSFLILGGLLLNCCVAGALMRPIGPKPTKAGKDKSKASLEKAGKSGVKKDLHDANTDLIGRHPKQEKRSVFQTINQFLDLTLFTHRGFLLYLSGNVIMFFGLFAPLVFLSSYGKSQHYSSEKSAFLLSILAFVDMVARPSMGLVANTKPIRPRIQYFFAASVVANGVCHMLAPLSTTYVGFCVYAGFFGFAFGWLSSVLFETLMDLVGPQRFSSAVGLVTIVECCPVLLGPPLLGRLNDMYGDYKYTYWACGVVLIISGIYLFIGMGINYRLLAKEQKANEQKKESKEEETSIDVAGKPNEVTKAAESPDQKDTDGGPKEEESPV
UniProt Q96SB4, sequence (Q96SB4 whole entry, looked up): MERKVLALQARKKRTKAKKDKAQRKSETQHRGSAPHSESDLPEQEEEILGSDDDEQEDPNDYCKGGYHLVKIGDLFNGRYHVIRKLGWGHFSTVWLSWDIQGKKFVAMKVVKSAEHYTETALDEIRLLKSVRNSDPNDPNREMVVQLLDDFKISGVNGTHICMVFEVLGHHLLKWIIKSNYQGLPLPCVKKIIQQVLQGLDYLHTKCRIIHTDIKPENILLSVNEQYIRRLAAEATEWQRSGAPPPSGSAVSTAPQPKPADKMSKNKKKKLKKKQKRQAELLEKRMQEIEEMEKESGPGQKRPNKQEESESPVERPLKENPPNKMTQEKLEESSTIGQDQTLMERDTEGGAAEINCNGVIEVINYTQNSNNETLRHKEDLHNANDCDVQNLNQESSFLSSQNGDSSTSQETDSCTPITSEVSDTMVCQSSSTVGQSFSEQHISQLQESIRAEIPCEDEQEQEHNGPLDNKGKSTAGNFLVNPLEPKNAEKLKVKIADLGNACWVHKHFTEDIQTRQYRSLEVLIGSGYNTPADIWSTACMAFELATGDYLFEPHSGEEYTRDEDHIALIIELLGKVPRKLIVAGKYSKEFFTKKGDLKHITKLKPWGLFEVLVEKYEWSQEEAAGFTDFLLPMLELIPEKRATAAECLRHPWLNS
UniProt P29353, sequence (P29353 whole entry, looked up): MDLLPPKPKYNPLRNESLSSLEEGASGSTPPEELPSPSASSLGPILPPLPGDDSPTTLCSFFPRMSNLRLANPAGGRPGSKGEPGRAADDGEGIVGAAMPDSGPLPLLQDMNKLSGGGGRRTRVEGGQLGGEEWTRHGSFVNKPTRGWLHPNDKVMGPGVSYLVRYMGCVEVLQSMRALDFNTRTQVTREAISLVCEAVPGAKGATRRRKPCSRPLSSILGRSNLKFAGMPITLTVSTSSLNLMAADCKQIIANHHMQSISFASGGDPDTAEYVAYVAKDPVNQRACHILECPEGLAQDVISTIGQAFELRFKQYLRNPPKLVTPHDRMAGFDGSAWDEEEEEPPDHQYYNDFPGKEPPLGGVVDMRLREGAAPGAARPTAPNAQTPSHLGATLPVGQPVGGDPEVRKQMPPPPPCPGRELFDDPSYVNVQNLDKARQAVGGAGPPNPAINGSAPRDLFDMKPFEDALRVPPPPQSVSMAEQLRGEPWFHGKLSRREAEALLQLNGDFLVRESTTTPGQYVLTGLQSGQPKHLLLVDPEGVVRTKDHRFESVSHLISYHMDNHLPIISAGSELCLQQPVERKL
UniProt Q16637, sequence (Q16637 whole entry, looked up): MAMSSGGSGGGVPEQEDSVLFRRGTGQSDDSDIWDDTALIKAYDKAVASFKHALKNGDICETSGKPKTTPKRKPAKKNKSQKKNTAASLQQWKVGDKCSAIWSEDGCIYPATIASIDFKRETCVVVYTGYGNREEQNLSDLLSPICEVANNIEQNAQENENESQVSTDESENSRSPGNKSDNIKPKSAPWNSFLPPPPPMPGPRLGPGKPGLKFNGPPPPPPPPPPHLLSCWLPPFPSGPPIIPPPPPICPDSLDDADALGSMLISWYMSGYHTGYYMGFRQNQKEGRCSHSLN
UniProt Q9NP77, sequence (Q9NP77 whole entry, looked up): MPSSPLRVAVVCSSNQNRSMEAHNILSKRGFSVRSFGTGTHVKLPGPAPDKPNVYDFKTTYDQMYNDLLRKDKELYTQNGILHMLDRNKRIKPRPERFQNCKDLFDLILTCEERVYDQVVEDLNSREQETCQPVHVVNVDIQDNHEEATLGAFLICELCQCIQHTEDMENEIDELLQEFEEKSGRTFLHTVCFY
UniProt Q13395, sequence (Q13395 whole entry, looked up): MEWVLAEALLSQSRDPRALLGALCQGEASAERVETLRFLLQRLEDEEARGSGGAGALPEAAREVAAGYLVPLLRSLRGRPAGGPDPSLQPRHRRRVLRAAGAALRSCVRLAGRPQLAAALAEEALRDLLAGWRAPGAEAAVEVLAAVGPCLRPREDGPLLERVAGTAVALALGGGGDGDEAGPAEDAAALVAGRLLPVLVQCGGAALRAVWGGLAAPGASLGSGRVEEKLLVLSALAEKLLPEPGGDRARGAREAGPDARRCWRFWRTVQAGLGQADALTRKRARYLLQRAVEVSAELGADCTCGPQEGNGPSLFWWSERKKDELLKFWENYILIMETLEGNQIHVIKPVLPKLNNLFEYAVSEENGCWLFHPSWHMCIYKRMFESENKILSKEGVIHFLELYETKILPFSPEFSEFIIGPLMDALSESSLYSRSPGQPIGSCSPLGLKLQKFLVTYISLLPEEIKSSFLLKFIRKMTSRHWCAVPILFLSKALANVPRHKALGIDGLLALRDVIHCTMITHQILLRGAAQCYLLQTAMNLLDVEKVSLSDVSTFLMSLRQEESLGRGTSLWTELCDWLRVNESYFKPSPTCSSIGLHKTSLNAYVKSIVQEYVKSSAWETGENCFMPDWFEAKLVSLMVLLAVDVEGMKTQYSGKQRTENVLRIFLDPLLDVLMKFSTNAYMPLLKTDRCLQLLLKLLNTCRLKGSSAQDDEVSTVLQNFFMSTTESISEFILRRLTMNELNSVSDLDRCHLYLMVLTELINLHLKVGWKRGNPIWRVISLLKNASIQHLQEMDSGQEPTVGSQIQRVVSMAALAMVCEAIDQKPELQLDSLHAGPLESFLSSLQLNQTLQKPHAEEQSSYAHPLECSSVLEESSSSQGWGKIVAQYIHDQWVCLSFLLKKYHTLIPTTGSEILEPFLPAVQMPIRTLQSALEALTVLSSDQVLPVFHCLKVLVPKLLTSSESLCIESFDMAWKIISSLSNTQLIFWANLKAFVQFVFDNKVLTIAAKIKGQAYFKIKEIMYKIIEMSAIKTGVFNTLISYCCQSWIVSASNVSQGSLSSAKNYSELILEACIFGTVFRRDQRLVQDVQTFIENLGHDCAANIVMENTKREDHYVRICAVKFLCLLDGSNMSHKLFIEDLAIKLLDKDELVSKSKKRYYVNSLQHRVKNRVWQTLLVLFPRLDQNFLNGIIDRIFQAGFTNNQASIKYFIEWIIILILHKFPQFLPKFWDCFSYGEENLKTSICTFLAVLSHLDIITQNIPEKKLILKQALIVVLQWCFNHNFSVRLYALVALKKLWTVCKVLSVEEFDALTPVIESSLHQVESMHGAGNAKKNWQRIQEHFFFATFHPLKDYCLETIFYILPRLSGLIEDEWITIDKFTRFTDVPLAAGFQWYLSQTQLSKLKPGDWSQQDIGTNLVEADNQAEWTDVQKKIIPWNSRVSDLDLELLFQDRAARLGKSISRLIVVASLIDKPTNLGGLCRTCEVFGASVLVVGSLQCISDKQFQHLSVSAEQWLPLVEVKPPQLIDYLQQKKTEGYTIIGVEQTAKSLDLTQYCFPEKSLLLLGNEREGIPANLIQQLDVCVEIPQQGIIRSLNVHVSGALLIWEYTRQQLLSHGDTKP
UniProt O00161, sequence (O00161 whole entry, looked up): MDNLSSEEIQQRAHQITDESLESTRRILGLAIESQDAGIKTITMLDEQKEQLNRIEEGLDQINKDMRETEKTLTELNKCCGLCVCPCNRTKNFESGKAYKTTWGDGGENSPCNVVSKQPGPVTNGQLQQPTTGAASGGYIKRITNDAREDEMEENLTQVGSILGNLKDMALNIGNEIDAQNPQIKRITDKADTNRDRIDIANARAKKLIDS
UniProt P35270, sequence (P35270 whole entry, looked up): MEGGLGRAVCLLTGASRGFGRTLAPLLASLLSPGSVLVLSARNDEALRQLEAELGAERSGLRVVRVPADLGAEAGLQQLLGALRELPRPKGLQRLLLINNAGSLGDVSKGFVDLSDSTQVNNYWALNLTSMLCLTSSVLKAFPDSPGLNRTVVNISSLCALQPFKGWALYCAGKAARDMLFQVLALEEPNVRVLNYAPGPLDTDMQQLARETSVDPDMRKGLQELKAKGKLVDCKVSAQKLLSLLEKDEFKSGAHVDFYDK
UniProt P62306, sequence (P62306 whole entry, looked up): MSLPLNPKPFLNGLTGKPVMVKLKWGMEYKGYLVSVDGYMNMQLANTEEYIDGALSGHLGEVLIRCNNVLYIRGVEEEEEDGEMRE
UniProt Q96KF7, sequence (Q96KF7 whole entry, looked up): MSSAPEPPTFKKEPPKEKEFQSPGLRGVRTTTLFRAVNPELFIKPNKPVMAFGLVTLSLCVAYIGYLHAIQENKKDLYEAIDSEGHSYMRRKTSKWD

Compound in one test: C1CCN(C1)C(=O)NC2=CC=CC(=C2)NC3=NC=C(C(=N3)NCCC4=CN=CN4)Br
As to the kind of experiment: log2 fold change, soluble protein after heating vs DMSO (PISA); higher = thermal stabilisation; K562 lysate, 10 uM; active = over 0.2 and 3.5 SD of the protein, either way, in both replicates (recomputed). The procedure, abridged: (§1)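 Values give the log-two fold change in thermal stability against solvent controls, from duplicates. Crude K562 extract at 1 mg/mL protein, made by dounce homogenisation in PBS pH 7.4 with 1 mM MgCl2, was treated with 10 μM compound for 30 min. After 3 min heating across 48°C-58°C, aliquots were pooled, adjusted to 0.5% NP-40 at 4°C and centrifuged at 21,000xg for 90 min. The supernatant was measured by TMTpro 16plex LC-MS/MS with channel sums equalised.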
For the target STK11IP (UniProt Q8N1F8), the log2 fold change is -0.029.
Same read-out and setting: in the case of SPR (UniProt P35270) it was 0.008; in that of SFN (UniProt P31947), 0.012; in that of SPPL2A (UniProt Q8TCT8), -0.082.
For the target SPC25 (UniProt Q9HBM1), the log2 fold change was -0.039.
For SNW1 (UniProt Q13573), the log2 fold change was 0.022.
SMC2 (UniProt O95347): the log2 fold change was 0.003.
With TARBP1 (UniProt Q13395), the log2 fold change was 0.007.
Regarding SMC1B isoform 3 (UniProt Q8NDV3), the log2 fold change is 0.048.
SRM (UniProt P19623): the log2 fold change is 0.017.
For the target SRRT (UniProt Q9BXP5), the log2 fold change is -0.005.
The same measure, in the same setting: in the case of SRPK1 (UniProt Q96SB4) it was -0.01; in that of SNRNP40 (UniProt Q96DI7), 0.02; in that of SHC1 isoform 6 (UniProt P29353), -0.005.
Take SSBP3 (UniProt Q9BWW4): the log2 fold change was -0.054.
As to SMIM8 (UniProt Q96KF7), the log2 fold change was 0.026.
With SNAP23 (UniProt O00161), the log2 fold change is 0.018.
Still for that read-out and setting: in the case of SPHK1 isoform 2 (UniProt Q9NYA1) it was 0.016.
STK26 (UniProt Q9P289): the log2 fold change is 0.03.
As to STK39 (UniProt Q9UEW8), the log2 fold change is -0.004.
Take SMN1 (UniProt Q16637): the log2 fold change is -0.046.
On to SMG5 (UniProt Q9UPR3), for which the log2 fold change was -0.004.
On the same count and under the same terms, in the case of SP1 (UniProt P08047) it was 0.004; in that of SSU72 (UniProt Q9NP77), 0.029; in that of SNRPD2 (UniProt P62316), 0.004.
With SH3GL3 isoform 3 (UniProt Q99963), the log2 fold change was 0.054.
For the target SMYD3 (UniProt Q9H7B4), the log2 fold change was -0.022.
As for SNCA (UniProt P37840), the log2 fold change was -0.056.
For STK25 (UniProt O00506), the log2 fold change is 0.052.
The same measure, in the same setting: in the case of SLC16A1 (UniProt P53985) it was -0.024; in that of SNRPF (UniProt P62306), -0.018; in that of SMG7 (UniProt Q92540), -0.077.

Compound in a further test: C1CN(CCC1(CC2=CC=C(C=C2)Cl)N)C3=NC=NC4=C3C=CN4
The test is described as above. The procedure, abridged: as §1
Consider STK11IP (UniProt Q8N1F8), for which the log2 fold change was 0.033.
For the target SPR (UniProt P35270), the log2 fold change is -0.041.
Same read-out and setting: in the case of SFN (UniProt P31947) it was -0.064.
Same read-out and setting: in the case of SPPL2A (UniProt Q8TCT8) it was -0.644 (active).
SPC25 (UniProt Q9HBM1): the log2 fold change was 0.018.
Still for that read-out and setting: in the case of SNW1 (UniProt Q13573) it was -0.021.
As to SMC2 (UniProt O95347), the log2 fold change is -0.008.
With TARBP1 (UniProt Q13395), the log2 fold change was 0.034.
As to SMC1B isoform 3 (UniProt Q8NDV3), the log2 fold change was 0.205.
In the case of SRM (UniProt P19623), the log2 fold change is 0.027.
Regarding SRRT (UniProt Q9BXP5), the log2 fold change was -0.011.
With SRPK1 (UniProt Q96SB4), the log2 fold change was 0.007.
Regarding SNRNP40 (UniProt Q96DI7), the log2 fold change was -0.004.
SHC1 isoform 6 (UniProt P29353): the log2 fold change was 0.001.
With SSBP3 (UniProt Q9BWW4), the log2 fold change was 0.013.
Turning to SMIM8 (UniProt Q96KF7), the log2 fold change was 0.
On the same count and under the same terms, in the case of SNAP23 (UniProt O00161) it was 0.03; in that of SPHK1 isoform 2 (UniProt Q9NYA1), 0.038.
Regarding STK26 (UniProt Q9P289), the log2 fold change was -0.011.
With STK39 (UniProt Q9UEW8), the log2 fold change is -0.013.
Take SMN1 (UniProt Q16637): the log2 fold change is -0.104.
Consider SMG5 (UniProt Q9UPR3), for which the log2 fold change was -0.043.
On the same count and under the same terms, in the case of SP1 (UniProt P08047) it was 0.013.
For SSU72 (UniProt Q9NP77), the log2 fold change was 0.
With SNRPD2 (UniProt P62316), the log2 fold change was -0.008.
On to SH3GL3 isoform 3 (UniProt Q99963), for which the log2 fold change is -0.06.
Consider SMYD3 (UniProt Q9H7B4), for which the log2 fold change was -0.038.
For the target SNCA (UniProt P37840), the log2 fold change was -0.085.
Still for that read-out and setting: in the case of STK25 (UniProt O00506) it was -0.022; in that of SLC16A1 (UniProt P53985), 0.004.
As for SNRPF (UniProt P62306), the log2 fold change was 0.001.
Take SMG7 (UniProt Q92540): the log2 fold change is -0.01.

Compound in a further test: C1COCCN1CCN2C3=CC=CC=C3N=C2NC(=O)C4=CC(=CC=C4)[N+](=O)[O-] [IRAK-1-4 Inhibitor I]
The description is as above. The procedure, abridged: as §1
In the case of STK11IP (UniProt Q8N1F8), the log2 fold change was 0.053.
For SPR (UniProt P35270), the log2 fold change was 0.049.
As to SFN (UniProt P31947), the log2 fold change is -0.03.
On to SPPL2A (UniProt Q8TCT8), for which the log2 fold change was 0.014.
Still for that read-out and setting: in the case of SPC25 (UniProt Q9HBM1) it was 0.027; in that of SNW1 (UniProt Q13573), 0; in that of SMC2 (UniProt O95347), -0.019.
Take TARBP1 (UniProt Q13395): the log2 fold change is 0.084.
On the same count and under the same terms, in the case of SMC1B isoform 3 (UniProt Q8NDV3) it was 0.043; in that of SRM (UniProt P19623), 0.007.
Turning to SRRT (UniProt Q9BXP5), the log2 fold change is 0.004.
SRPK1 (UniProt Q96SB4): the log2 fold change is 0.019.
The same measure, in the same setting: in the case of SNRNP40 (UniProt Q96DI7) it was 0.01; in that of SHC1 isoform 6 (UniProt P29353), 0.012.
For SSBP3 (UniProt Q9BWW4), the log2 fold change is 0.041.
On the same count and under the same terms, in the case of SMIM8 (UniProt Q96KF7) it was 0.058; in that of SNAP23 (UniProt O00161), 0.038.
On to SPHK1 isoform 2 (UniProt Q9NYA1), for which the log2 fold change was 0.018.
On to STK26 (UniProt Q9P289), for which the log2 fold change was -0.018.
Take STK39 (UniProt Q9UEW8): the log2 fold change was -0.003.
The same measure, in the same setting: in the case of SMN1 (UniProt Q16637) it was 0.02.
Still for that read-out and setting: in the case of SMG5 (UniProt Q9UPR3) it was 0.007; in that of SP1 (UniProt P08047), 0.034.
With SSU72 (UniProt Q9NP77), the log2 fold change is 0.001.
Take SNRPD2 (UniProt P62316): the log2 fold change was 0.004.
As to SH3GL3 isoform 3 (UniProt Q99963), the log2 fold change was -0.124.
Still for that read-out and setting: in the case of SMYD3 (UniProt Q9H7B4) it was 0.001; in that of SNCA (UniProt P37840), 0.019.
Take STK25 (UniProt O00506): the log2 fold change is -0.001.
On the same count and under the same terms, in the case of SLC16A1 (UniProt P53985) it was 0.032; in that of SNRPF (UniProt P62306), 0.007; in that of SMG7 (UniProt Q92540), -0.011.
